Results filed as inconclusive are left out. This is one part of the list. Active and inactive are the calls of the source. Unless noted, calls come from the whole dose curve; as a rule, active = well fitted curve in the direction sought with a large enough effect; inconclusive = small, poorly fitted or top-dose-only effect, or another doubt; inactive = no such curve, though single readings can be large; an effect the other way counts as inactive or inconclusive.
Key:
[1] = qHTS for Inhibitors of the vitamin D receptor (VDR): Hit Validation using a Texas Red Assay (AID 602201); note: potency is the fitted concentration of half-maximal effect
Method in brief: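 Fluorescence polarization (Ex 595/Em 615 nm) of Texas Red (7 nM) with 1.5 uM VDR-LBD and LG19078 (final concentrations). Compounds were incubated for 2 hours at room temperature.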

[2] = molecular target: Rap guanine nucleotide exchange factor 3 (Homo sapiens) (UniProt O95398); test: Confirmatory qHTS for antagonist of cAMP-regulated guanine nucleotide exchange factor 3 (EPAC1) (AID 1645880); conditions: EPAC1 Rap1B-BODIPY-GDP exchange, fluorescence; activity, negative = inhibition: at 115 µM (top of the series); note: nearly all actives have a fitted effect of over 55% in size; note: potency is the fitted concentration of half-maximal effect;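 for activity, negative = inhibition: plate controls were DMSO only for no effect and full effect of the ATA control for full effect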
Method in brief: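 Released BODIPY-GDP fluoresces less than Rap1-bound BODIPY-GDP; the signal is followed at 480/540 nm at 5-min intervals over 30 min, after 5 min at room temperature. Reactions contain 100 nM EPAC1, 250 nM RAP1B-BODIPY-GDP and 50 uM GDP; results are normalized to ATA and DMSO.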

[3] = molecular target: Rap guanine nucleotide exchange factor 3 (Homo sapiens) (UniProt O95398); test: Confirmatory qHTS for agonist of cAMP-regulated guanine nucleotide exchange factor 3 (EPAC1) (AID 1645881); note: nearly all actives have a fitted effect of over 75% in size; note: potency is the fitted concentration of half-maximal effect;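 for activation: EPAC1 catalysed release of BODIPY-GDP from Rap1B seen as fluorescence loss; 100% = effect of cAMP agonist control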
[4] = molecular target: Rap guanine nucleotide exchange factor 4 (Homo sapiens) (UniProt Q8WZA2); test: Confirmatory qHTS for agonist of cAMP-regulated guanine nucleotide exchange factor 4 (EPAC2) (AID 1645884);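 note: nucleotide exchange releases bodipy-GDP from Rap1 and this lowers its fluorescence; nearly all actives have a fitted effect of over 65% in size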; note: potency is the fitted concentration of half-maximal effect; for activation: % is set by controls: 0 for no effect and ±100 for the full control effect
[5] = molecular target: Rap guanine nucleotide exchange factor 4 (Homo sapiens) (UniProt Q8WZA2); test: Confirmatory qHTS for antagonist of cAMP-regulated guanine nucleotide exchange factor 4 (EPAC2) (AID 1645885); note: nearly all actives have a fitted effect of over 25% in size; note: potency is the fitted concentration of half-maximal effect
[6] = molecular target: Rap guanine nucleotide exchange factor 3 (Homo sapiens) (UniProt O95398); test: Counterscreen qHTS for antagonist of cAMP-regulated guanine nucleotide exchange factor 3 (EPAC1) (AID 1645888); note: % of control where 0% means no effect
Method in brief: (§1)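 Measured: fluorescence of BODIPY-GDP bound to Rap1B, which falls as exchange proceeds. Conditions include 50 uM competing GDP, 5 and 30 min reads, and a later cAMP challenge for antagonist detection.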

[7] = molecular target: Rap guanine nucleotide exchange factor 3 (Homo sapiens) (UniProt O95398); test: Counterscreen qHTS for agonist of cAMP-regulated guanine nucleotide exchange factor 3 (EPAC1) (AID 1645889); note: nearly all actives have a fitted effect of over 40% in size; note: potency is the fitted concentration of half-maximal effect; for activation: % of control where 0% means no effect
Method in brief: as §1

[8] = molecular target: Tumor susceptibility gene 101 protein (Homo sapiens) (UniProt Q99816); test: qHTS Assay for Iinhibitors of HIV-1 Budding by Blocking the Interaction of PTAP/TSG101: Hit Validation (AID 651600); note: nearly all actives have a fitted effect of over 70% in size; note: potency is the fitted concentration of half-maximal effect
Method in brief: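 FITC-PTAP peptide (50 nM final) binding to Tsg101 binding domain (10 uM final) was measured by polarization after 20 min at r.t. with compounds, in 10 mM HEPES pH 7.5 buffer with 0.15 M NaCl and 0.01% Tween 20.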

[9] = qHTS for Inhibitors of Plasmodium falciparum (DD2) proliferation (AID 504314);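 note: parasite DNA measured by SYBR Green fluorescence after red cell lysis; plate controls were DMSO vehicle for no effect and artemisinin wells for full effect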
Method in brief: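 P. falciparum Dd2 is grown in erythrocytes with test compound for 72 h at 37C under 5% CO2. Growth is scored by SYBR Green I fluorescence after detergent lysis, relative to artemisinin (0.29 uM) and DMSO controls.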

[10] = qHTS for Inhibitors of Plasmodium falciparum (GB4) proliferation (AID 504315);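 note: 0% = DMSO vehicle and -100% = 0.29 µM artemisinin control; nearly all actives have a fitted effect of over 50% in size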
Method in brief: (§2)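 Parasite growth measured as SYBR Green DNA fluorescence (ex 485, em 535 nm) after overnight lysis following 72 h culture at 37 °C, 0.3% parasitemia, 2.5% hematocrit. Values normalized against DMSO and 0.29 uM artemisinin controls, with plate-stack correction.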

[11] = qHTS for Inhibitors of Plasmodium falciparum (7G8) proliferation (AID 504316);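 note: 0% = DMSO vehicle and -100% = 0.29 µM artemisinin full kill; nearly all actives have a fitted effect of over 65% in size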
Method in brief: as §2

[12] = qHTS for Inhibitors of Plasmodium falciparum (HB3) proliferation (AID 504318);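 note: 0% = DMSO vehicle and -100% = artemisinin control; nearly all actives have a fitted effect of over 60% in size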
Method in brief: as §2

[13] = qHTS for Inhibitors of Plasmodium falciparum (CP250) proliferation (AID 504320);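 note: plate controls were DMSO vehicle for no effect and 0.29 µM artemisinin control for full effect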
Method in brief: as §2

[14] = molecular target: DNA polymerase iota (Homo sapiens) (UniProt Q9UNA4); test: qHTS for Inhibitors of Polymerase Iota: Confirmatory Assay for Cherry-picked Compounds (AID 720496); conditions: Pol iota primer extension, TAMRA/BHQ fluorescence; note: potency is the fitted concentration of half-maximal effect
Method in brief: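 Kinetic fluorescence, 0 → 10 min, ex 525/em 598 nm. Pol iota 10 nM, 15 min RT preincubation with compound, then 50 nM (final) TAMRA/BHQ-2 primer-template substrate.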

[15] = molecular target: Lethal(3)malignant brain tumor-like protein 1 (Homo sapiens) (UniProt Q9Y468); test: qHTS Assay for the Inhibitors of L3MBTL1: Hit Validation (AID 540279); conditions: L3MBTL1 methyl-lysine binding inhibition, biochemical qHTS; note: potency is the fitted concentration of half-maximal effect; nearly all actives have a fitted effect of over 70% in size
Method in brief: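 AlphaScreen competition format: 50 nM L3MBTL1 preincubated 30 min at room temperature with 75 nM biotinylated H3(1-15)K9me1 peptide, then compounds added for 30 min, then streptavidin donor and nickel chelate acceptor beads (10 ug/mL final) for 30 min dark.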

[16] = molecular target: DNA polymerase kappa (Homo sapiens) (UniProt Q9UBT6); test: qHTS for Inhibitors of Polymerase Kappa: Confirmatory Assay for Cherry-picked Compounds (AID 720501); conditions: purified Pol-kappa, fluorescent strand-displacement substrate; note: potency is the fitted concentration of half-maximal effect
Method in brief: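 Human Pol-kappa, dispensed at 10 nM, was preincubated with compounds for 15 min at room temperature. Reactions were started with primer/template substrate (50 nM final) carrying a TAMRA reporter strand and BHQ-2-quenched template, and fluorescence (ex 525/em 598 nm) was read at 0 and 10 min.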

[17] = AP1 Signaling Pathway (AID 357; active = well fitted curve in either direction with a large enough effect, not every such curve was filed as active;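 note: ME-180 reporter cells stimulated with EGF at its EC50 level; % is set by controls: 0 for no effect and ±100 for the full control effect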); conditions: ME-180 (cervical carcinoma) AP-1-bla reporter, EGF-induced, beta-lactamase ratio, 5 h; at 7.69 µM (top of the series) unless noted
Method in brief: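 In this screen, ME-180 cells in Opti-MEM with 0.5% dialyzed FBS received EC50 EGF and compound titrations for 5 h. AP-1 reporter beta-lactamase was detected via CCF4 ratio, giving AC50 for positive and negative modulators.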

[18] = NFAT Signaling Pathway (AID 444; active = well fitted curve in either direction with a large enough effect, not every such curve was filed as active;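 note: carbachol stimulus at about its EC50 of 1 µM final; % is set by controls: 0 for no effect and ±100 for the full control effect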); conditions: Jurkat NFAT-bla M1, carbachol, beta-lactamase ratio, 5 h; at 7.69 µM (top of the series) unless noted
Method in brief: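 Jurkat cells carrying an NFAT-driven β-lactamase reporter and co-transfected muscarinic M1 receptor were treated with compound plus carbachol (1 uM final, an EC50 level) for 5 h at 37 °C. CCF4 loading followed for 1 h at RT; 460/530 nm ratio gave %activity.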

[19] = molecular target: Glucocorticoid receptor (Homo sapiens) (UniProt P04150); test: GR-GFP Redistribution (AID 450;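 active = compounds whose dose series gives a full or clear partial fitted curve of increased nuclear translocation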; note: potency is the fitted concentration of half-maximal effect); conditions: U2OS GR-GFP nuclear translocation, laser cytometry, 2 h
[20] = molecular target: Glucocorticoid receptor (Homo sapiens) (UniProt P04150); test: GR-EFC Redistribution (AID 451; calls by dose curve; note: potency is the fitted concentration of half-maximal effect); conditions: CHO-K1 GR-EFC translocation, beta-gal luminescence, 2 h
Method in brief: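 CHO-K1 cells stably expressing nuclear-localized β-gal enzyme acceptor and GR fused C-terminally to the enzyme donor fragment; ligand-driven nuclear translocation restores β-gal by complementation. Compounds titrated up to 46 uM final, 2 h at 37 °C; luminescence read.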

[21] = molecular target: Mitogen-activated protein kinase 10 (Mus musculus) (UniProt Q61831); test: JNK3 AlphaScreen Assay (AID 530; active = well fitted curve in either direction with a large enough effect, not every such curve was filed as active;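 note: kinase came from lysate of stimulated human HepG2 cells; signal reports phosphorylation of biotinylated GST-cJun 1-79 at Ser73 with 10 µM ATP; % is set by controls: 0 for no effect and ±100 for the full control effect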)
Method in brief: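 Phosphorylation of biotinylated GST-cJun(1-79) at Ser73 is measured by AlphaScreen proximity luminescence. Enzyme is JNK3 in HepG2 lysates activated with interleukin-1beta and tumor necrosis factor alpha; ATP is 10 uM final.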

[22] = molecular target: 3',5'-cyclic-AMP phosphodiesterase 4B (Homo sapiens) (UniProt Q07343); test: qHTS Assay for Inhibitors of PDE-IV (AID 607; active = well fitted activation curve with a large enough effect in the main read-out, with a control signal flat, not every such curve was filed as active; note: % of control where 0% means no effect)
Method in brief: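 ACTOne HEK293 cells carry a modified cAMP-gated CNG channel and express endogenous PDE4; plated 1000 cells/well, compounds up to 22.9 uM final. Membrane-potential dye fluorescence (ex 535/em 590) was read; parental cells received 10 uM forskolin + 100 uM RO 20-1724.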

Chain of Tumor susceptibility gene 101 protein (Homo sapiens) (Q99816 whole entry, looked up, the tested form may be a part): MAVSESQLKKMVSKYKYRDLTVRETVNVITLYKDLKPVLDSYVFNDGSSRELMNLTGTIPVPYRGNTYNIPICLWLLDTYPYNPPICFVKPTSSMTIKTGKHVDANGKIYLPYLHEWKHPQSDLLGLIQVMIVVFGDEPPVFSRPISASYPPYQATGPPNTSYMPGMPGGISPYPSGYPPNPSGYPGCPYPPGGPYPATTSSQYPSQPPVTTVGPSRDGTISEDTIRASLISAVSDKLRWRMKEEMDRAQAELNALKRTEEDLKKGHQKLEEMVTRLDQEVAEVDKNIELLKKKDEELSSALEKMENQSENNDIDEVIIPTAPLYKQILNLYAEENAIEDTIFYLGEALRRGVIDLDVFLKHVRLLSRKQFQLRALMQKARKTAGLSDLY
Chain of Rap guanine nucleotide exchange factor 3 (Homo sapiens) (O95398 whole entry, looked up): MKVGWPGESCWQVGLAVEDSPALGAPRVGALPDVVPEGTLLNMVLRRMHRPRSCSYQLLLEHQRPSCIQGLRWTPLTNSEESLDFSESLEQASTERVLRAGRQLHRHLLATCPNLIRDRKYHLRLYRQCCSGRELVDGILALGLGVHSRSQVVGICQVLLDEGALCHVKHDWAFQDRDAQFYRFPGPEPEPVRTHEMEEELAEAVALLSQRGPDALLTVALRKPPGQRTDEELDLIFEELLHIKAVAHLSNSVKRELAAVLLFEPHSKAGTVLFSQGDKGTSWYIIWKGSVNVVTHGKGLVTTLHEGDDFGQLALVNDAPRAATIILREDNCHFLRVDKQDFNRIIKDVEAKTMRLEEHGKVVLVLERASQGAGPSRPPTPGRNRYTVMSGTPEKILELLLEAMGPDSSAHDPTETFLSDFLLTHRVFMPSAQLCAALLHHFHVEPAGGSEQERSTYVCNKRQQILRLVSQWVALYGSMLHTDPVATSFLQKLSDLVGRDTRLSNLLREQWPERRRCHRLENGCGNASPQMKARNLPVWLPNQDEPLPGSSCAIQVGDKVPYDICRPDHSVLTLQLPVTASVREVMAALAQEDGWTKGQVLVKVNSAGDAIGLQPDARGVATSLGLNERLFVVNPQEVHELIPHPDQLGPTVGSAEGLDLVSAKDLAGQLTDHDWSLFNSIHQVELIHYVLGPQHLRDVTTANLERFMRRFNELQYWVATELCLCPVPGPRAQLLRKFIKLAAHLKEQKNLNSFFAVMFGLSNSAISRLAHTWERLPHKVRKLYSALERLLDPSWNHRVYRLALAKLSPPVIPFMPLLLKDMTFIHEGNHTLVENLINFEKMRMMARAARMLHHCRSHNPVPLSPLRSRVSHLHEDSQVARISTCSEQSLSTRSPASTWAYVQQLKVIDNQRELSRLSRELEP
Chain of Rap guanine nucleotide exchange factor 4 (Homo sapiens) (Q8WZA2 whole entry, looked up): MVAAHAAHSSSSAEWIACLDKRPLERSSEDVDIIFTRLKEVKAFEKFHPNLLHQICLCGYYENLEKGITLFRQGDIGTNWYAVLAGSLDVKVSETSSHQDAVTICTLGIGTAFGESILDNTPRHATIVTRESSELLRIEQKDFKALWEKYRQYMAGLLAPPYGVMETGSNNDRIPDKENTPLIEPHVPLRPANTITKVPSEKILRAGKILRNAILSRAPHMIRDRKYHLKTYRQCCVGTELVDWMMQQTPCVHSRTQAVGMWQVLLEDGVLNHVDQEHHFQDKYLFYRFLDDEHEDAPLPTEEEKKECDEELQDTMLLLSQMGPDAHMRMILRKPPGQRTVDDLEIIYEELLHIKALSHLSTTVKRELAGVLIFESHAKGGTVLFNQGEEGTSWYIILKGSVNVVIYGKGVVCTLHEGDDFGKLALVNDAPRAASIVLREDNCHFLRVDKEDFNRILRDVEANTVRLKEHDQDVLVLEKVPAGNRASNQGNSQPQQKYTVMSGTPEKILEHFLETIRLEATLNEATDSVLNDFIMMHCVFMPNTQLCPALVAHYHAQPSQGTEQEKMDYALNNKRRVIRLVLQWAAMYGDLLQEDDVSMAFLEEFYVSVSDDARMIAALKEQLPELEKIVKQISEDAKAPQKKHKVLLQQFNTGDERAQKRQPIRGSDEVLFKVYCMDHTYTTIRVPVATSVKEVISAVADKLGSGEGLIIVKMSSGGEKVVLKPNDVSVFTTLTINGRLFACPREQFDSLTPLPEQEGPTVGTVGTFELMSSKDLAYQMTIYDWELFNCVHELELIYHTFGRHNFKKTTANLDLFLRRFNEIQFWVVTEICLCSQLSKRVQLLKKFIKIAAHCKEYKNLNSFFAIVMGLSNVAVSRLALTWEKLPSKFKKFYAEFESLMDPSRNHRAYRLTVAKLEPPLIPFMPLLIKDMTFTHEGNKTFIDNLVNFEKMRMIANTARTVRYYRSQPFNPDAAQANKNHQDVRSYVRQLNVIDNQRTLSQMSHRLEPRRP
Chain of DNA polymerase iota (Homo sapiens) (Q9UNA4 whole entry, looked up): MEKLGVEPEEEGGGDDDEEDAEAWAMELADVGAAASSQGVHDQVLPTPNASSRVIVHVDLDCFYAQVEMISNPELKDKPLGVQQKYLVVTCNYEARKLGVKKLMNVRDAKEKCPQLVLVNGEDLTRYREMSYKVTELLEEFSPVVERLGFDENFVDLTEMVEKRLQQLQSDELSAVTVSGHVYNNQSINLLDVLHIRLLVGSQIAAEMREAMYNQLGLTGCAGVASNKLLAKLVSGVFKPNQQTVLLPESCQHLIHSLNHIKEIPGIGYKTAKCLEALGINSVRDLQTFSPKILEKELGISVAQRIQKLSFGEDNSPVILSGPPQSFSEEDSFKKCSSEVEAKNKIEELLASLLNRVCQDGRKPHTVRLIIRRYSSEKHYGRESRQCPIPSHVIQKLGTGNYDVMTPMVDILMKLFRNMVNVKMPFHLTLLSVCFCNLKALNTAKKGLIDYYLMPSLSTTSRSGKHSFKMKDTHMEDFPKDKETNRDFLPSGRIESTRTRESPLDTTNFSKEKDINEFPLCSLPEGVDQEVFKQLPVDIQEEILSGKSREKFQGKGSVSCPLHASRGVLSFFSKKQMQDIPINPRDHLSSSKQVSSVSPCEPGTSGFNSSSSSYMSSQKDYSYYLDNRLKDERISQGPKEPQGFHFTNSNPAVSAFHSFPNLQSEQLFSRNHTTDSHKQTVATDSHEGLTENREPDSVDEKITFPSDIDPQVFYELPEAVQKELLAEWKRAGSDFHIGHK
Chain of Glucocorticoid receptor (Homo sapiens) (P04150 whole entry, looked up, the tested form may be a part): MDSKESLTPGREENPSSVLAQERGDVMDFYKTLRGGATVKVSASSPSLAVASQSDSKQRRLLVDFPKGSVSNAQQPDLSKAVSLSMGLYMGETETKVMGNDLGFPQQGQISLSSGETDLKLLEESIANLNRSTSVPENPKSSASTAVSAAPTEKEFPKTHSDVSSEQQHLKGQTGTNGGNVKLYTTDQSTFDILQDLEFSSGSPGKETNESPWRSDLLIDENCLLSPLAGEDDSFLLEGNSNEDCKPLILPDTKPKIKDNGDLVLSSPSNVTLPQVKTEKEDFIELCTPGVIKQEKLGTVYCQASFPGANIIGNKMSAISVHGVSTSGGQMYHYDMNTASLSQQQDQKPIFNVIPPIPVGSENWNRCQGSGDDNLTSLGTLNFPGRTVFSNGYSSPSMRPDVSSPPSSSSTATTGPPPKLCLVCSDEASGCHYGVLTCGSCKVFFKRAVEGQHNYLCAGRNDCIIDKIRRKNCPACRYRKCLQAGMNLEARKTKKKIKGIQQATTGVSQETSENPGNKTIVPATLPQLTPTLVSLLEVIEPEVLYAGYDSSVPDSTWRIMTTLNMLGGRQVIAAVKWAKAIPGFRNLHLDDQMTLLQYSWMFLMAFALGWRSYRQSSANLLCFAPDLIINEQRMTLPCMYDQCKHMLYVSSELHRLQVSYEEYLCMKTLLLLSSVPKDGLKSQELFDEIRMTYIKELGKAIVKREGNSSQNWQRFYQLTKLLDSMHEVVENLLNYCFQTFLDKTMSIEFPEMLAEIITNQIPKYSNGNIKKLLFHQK
Chain of Lethal(3)malignant brain tumor-like protein 1 (Homo sapiens) (Q9Y468 whole entry, looked up): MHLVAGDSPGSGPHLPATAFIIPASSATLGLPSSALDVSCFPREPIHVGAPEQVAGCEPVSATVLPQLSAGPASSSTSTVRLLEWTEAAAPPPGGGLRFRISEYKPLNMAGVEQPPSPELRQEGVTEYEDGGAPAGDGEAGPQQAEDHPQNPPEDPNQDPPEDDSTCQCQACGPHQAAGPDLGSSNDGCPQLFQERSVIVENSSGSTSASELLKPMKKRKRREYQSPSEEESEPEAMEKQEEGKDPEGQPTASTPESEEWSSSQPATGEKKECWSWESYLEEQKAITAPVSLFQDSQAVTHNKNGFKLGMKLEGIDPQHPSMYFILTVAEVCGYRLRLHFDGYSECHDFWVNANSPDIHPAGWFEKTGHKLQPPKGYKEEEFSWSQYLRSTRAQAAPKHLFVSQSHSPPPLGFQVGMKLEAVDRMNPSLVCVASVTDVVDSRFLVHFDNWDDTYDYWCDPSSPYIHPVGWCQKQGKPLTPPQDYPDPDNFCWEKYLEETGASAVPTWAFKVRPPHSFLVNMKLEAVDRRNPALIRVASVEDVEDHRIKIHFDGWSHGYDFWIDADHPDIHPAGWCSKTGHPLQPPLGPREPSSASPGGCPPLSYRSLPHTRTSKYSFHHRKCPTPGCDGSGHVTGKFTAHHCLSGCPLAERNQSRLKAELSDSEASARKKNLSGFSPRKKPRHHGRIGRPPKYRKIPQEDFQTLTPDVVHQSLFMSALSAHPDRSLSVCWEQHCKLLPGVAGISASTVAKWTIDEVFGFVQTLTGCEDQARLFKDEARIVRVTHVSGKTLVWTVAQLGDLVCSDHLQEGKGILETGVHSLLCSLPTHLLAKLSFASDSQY

CC1=NOC(=O)/C1=C\c1ccc(-c2ccc(Br)cc2)o1
active: Potency [1] 3.16 µM | Potency [2] 25.1 µM
inactive: Potency [3] | activation [4] -0.7% [at 17.1 µM, percent relative to cAMP agonist control] | Potency [5] | activity change, negative = inhibition [6] -10.2% [at 30.8 µM] | activation [7] 11.6% [at 30.8 µM]

O=C1c2cccc3c(O)ccc(c23)C(=O)N1c1ccc(Cl)cc1
inactive: Potency [2] | Potency [6]
active: Potency [8] 4.11 µM | Potency [3] 112 µM | Potency [4] 112 µM | Potency [5] 84.9 µM | Potency [7] 39.8 µM

c1ccc(-c2cn3nc(-c4ccccc4)c(-c4ccccc4)nc3n2)cc1
inactive: Potency [8] | Potency [2] | Potency [3] | activation [4] 8.73% [at 17.1 µM, percent relative to cAMP agonist control] | Potency [5] | activity change, negative = inhibition [6] 14.3% [at 30.8 µM] | activation [7] 16.7% [at 30.8 µM]

Cn1c(=O)c(N)c2c3c(c(Br)ccc31)C(=O)c1ccccc1-2
active: Potency [8] 1.63 µM | Potency [2] 26.9 µM | Potency [5] 26.9 µM
inactive: Potency [3] | Potency [4] | Potency [6] | Potency [7]

Cc1cc(C=C2C(=O)c3ccccc3C2=O)c(C)n1-c1ccc(Cl)cc1
inactive: Potency [8] | Potency [2] | Potency [3] | activation [4] 3.84% [at 17.1 µM, percent relative to cAMP agonist control] | Potency [5] | activity change, negative = inhibition [6] -26.7% [at 30.8 µM] | activation [7] 7.12% [at 30.8 µM]

Cc1cc(NS(=O)(=O)c2ccc(NC(=O)COc3c(C)cc(Br)cc3C)cc2)no1
inactive: Potency [8] | Potency [2] | Potency [3] | Potency [4] | Potency [5] | Potency [6] | Potency [7]

Cc1[nH]n(-c2ncc(-c3ccccc3)s2)c(=O)c1C(c1ccc(Br)cc1)C(C#N)C#N (stereo unspecified)
inactive: Potency [1] | Potency [3] | activation [4] 4.64% [at 17.1 µM, percent relative to cAMP agonist control] | Potency [5] | activity change, negative = inhibition [6] -9.33% [at 30.8 µM] | activation [7] 8.62% [at 30.8 µM]
active: Potency [2] 12.6 µM

CCN1C(=O)N(S(=O)(=O)C(F)(F)F)[C@@H](c2ccccc2)C(C(=O)OC)=C1C
inactive: outcome [9] | outcome [10] | outcome [11] | outcome [12] | outcome [13] | Potency [2] | Potency [3] | Potency [4] | Potency [5] | Potency [6] | Potency [7]

COC(=O)c1ccc(COc2ccc(/C=C/C(=O)c3ccc(OC)c(CSCC(=O)O)c3)cc2OC)cc1
active: Potency [14] 75.2 µM | Potency [2] 37.9 µM
inactive: Potency [3] | Potency [4] | Potency [5] | Potency [6] | Potency [7]

Cc1cc(=O)oc2ccc(OC(=O)CN3C(=O)c4cccc([N+](=O)[O-])c4C3=O)cc12
inactive: Potency [8] | Potency [2] | Potency [3] | Potency [4] | Potency [5] | Potency [6] | Potency [7]

COc1ccc(S(=O)(=O)/N=C2\C=C(NS(=O)(=O)c3ccccc3)C(=O)c3ccccc32)cc1
inactive: Potency [6] | Potency [7]
active: Potency [14] 67 µM | Potency [2] 8.49 µM | Potency [3] 50.1 µM | Potency [4] 100 µM | Potency [5] 10.7 µM

N=c1c(S(=O)(=O)c2ccc(Br)cc2)cc2c(=O)n3ccccc3nc2n1Cc1ccccc1
inactive: Potency [8] | Potency [3] | activation [4] -5.31% [at 17.1 µM, percent relative to cAMP agonist control] | Potency [5] | activity change, negative = inhibition [6] -6.58% [at 30.8 µM] | activation [7] 9.82% [at 30.8 µM]
active: Potency [2] 50.1 µM

Cc1[nH]n(-c2ncc(-c3ccccc3)s2)c(=O)c1C(c1ccc(Cl)cc1)C(C#N)C#N (stereo unspecified)
active: Potency [2] 22.4 µM
inactive: Potency [1] | Potency [3] | activation [4] -0.2% [at 17.1 µM, percent relative to cAMP agonist control] | Potency [5] | activity change, negative = inhibition [6] -10.4% [at 30.8 µM] | activation [7] 13% [at 30.8 µM]

Cc1ccc(N=C2NC(=O)/C(=C/C=C/c3ccco3)S2)cc1C
inactive: Potency [3] | activation [4] -4% [at 17.1 µM, percent relative to cAMP agonist control] | Potency [5] | activity change, negative = inhibition [6] 5.98% [at 30.8 µM] | activation [7] 25.8% [at 30.8 µM]
active: Potency [15] 21.2 µM | Potency [14] 47.4 µM | Potency [16] 47.4 µM | Potency [2] 12.6 µM

Cc1cc2nc3c(=O)n(C4CCCCC4)c(=O)[nH]c3nc2cc1N
active: Potency [8] 0.651 µM | Potency [3] 56.2 µM | Potency [4] 56.2 µM | Potency [7] 25.1 µM
inactive: Potency [2] | Potency [5] | Potency [6]

N#CC(C(=O)OC1CCCCC1)c1nc2ccccc2nc1N1CCOCC1 (stereo unspecified)
inactive: Potency [2] | Potency [3] | activation [4] -10.2% [at 17.1 µM, percent relative to cAMP agonist control] | Potency [5] | activity change, negative = inhibition [6] -21.8% [at 30.8 µM] | activation [7] -0.592% [at 30.8 µM]
active: Potency [8] 10.3 µM

NS(=O)(=O)c1ccc(N=Nc2c[nH]c(=O)c(O)c2)cc1
active: Potency [8] 18.3 µM | Potency [2] 42.6 µM | Potency [5] 84.9 µM
inactive: activity change, negative = inhibition [17] 8.24% | activity change, negative = inhibition [18] -22.1% | Potency [19] > 46 µM | Potency [20] > 9.22 µM | activity change, negative = inhibition [21] -17.1% [at 11.4 µM] | Potency [22] | Potency [3] | Potency [4] | Potency [6] | Potency [7]
